# Experimental data as given in the supplement of paper PMC6089552.
# The campaign covered roughly 3,200 compounds. About 300 (9.4%) showed activity. The sample holds actives, similar compounds and a random draw of the others, so the mix is not that of the screen. Unmarked numbers belong to inactive results.
# Test system: A673/TR/shEF
# Assay: cell viability (LOESS-normalised, relative to median of negative controls) (log2 ratio); higher = more viable cells (less compound effect), active = hit call of the paper (over 3 MAD below the median)
# Conditions: treatment time: 72 h
# In short: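 For three days, A673/TR/shEF Ewing sarcoma cells in 384-well plates (1,500 per well) were treated with library compounds at two or more concentrations or with DMSO controls, after doxycycline had been added or withheld 24 h beforehand to induce EWS-FLI1 shRNA knockdown. Viability was read by CellTiter-Glo luminescence on an Envision reader. The data were LOESS-corrected per plate, divided by the median of negative controls and log2-transformed.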
# [1] = 0.25 µM, library screen: screen1, EWS-FLI1 expression: high (no doxycycline)
# [2] = 0.25 µM, library screen: screen1, EWS-FLI1 expression: low (doxycycline-induced shRNA knockdown)
# [3] = 2.5 µM, library screen: screen1, EWS-FLI1 expression: high (no doxycycline)
# [4] = 2.5 µM, library screen: screen1, EWS-FLI1 expression: low (doxycycline-induced shRNA knockdown)
# [5] = 0.25 µM, library screen: screen2, EWS-FLI1 expression: high (no doxycycline)
# [6] = 0.25 µM, library screen: screen2, EWS-FLI1 expression: low (doxycycline-induced shRNA knockdown)
# [7] = 2.5 µM, library screen: screen2, EWS-FLI1 expression: high (no doxycycline)
# [8] = 2.5 µM, library screen: screen2, EWS-FLI1 expression: low (doxycycline-induced shRNA knockdown)
smiles,measurement,setting,value
C[C@@H]1[C@H](O)[C@@H](C)/C=C/C=C/CC/C=C/C=C/C=C/C=C/C(O[C@H]2O[C@H](C)[C@@H](O)[C@H](N)[C@@H]2O)CC2O[C@](O)(CC(O)C(O)CCC(O)CC(O)CC(O)CC(=O)O[C@H]1C)CC(O)C2C(=O)O (stereo not given in full),cell viability (log2),"0.103 µM, library screen: screen3, EWS-FLI1 expression: high (no doxycycline)",0.0278
same,cell viability (log2),"0.103 µM, library screen: screen3, EWS-FLI1 expression: low (doxycycline-induced shRNA knockdown)",0.00627
same,cell viability (log2),[1],0.0655
same,cell viability (log2),[2],0.0679
same,cell viability (log2),"0.308 µM, library screen: screen3, EWS-FLI1 expression: high (no doxycycline)",0.00683
same,cell viability (log2),"0.308 µM, library screen: screen3, EWS-FLI1 expression: low (doxycycline-induced shRNA knockdown)",0.0137
same,cell viability (log2),"0.926 µM, library screen: screen3, EWS-FLI1 expression: high (no doxycycline)",0.00828
same,cell viability (log2),"0.926 µM, library screen: screen3, EWS-FLI1 expression: low (doxycycline-induced shRNA knockdown)",0.0539
same,cell viability (log2),[3],0.133
same,cell viability (log2),[4],0.104
same,cell viability (log2),"2.8 µM, library screen: screen3, EWS-FLI1 expression: high (no doxycycline)",-0.00919
same,cell viability (log2),"2.8 µM, library screen: screen3, EWS-FLI1 expression: low (doxycycline-induced shRNA knockdown)",0.0174
same,cell viability (log2),"8.3 µM, library screen: screen3, EWS-FLI1 expression: high (no doxycycline)",0.0134
same,cell viability (log2),"8.3 µM, library screen: screen3, EWS-FLI1 expression: low (doxycycline-induced shRNA knockdown)",0.0644
same,cell viability (log2),"25 µM, library screen: screen3, EWS-FLI1 expression: high (no doxycycline)",0.0075
same,cell viability (log2),"25 µM, library screen: screen3, EWS-FLI1 expression: low (doxycycline-induced shRNA knockdown)",0.0194
CN=C1CN(O)C(c2ccccc2)=c2cc(Cl)ccc2=N1,cell viability (log2),[1],0.0853
same,cell viability (log2),[2],0.0654
same,cell viability (log2),[3],0.0997
same,cell viability (log2),[4],0.0898
CCN1C[C@]2(C)CC[C@H](OC)[C@@]34C1[C@]1(OCO[C@@]15C[C@H](OC)[C@H]1C[C@]3(O)[C@@H]5[C@H]1OC)[C@@H](OC(C)=O)[C@H]24,cell viability (log2),[1],0.0895
same,cell viability (log2),[2],0.0208
same,cell viability (log2),[3],0.12
same,cell viability (log2),[4],0.0444
C=CCN1CC[C@]23c4c5ccc(O)c4O[C@@H]2/C(=N/N=C2\CC[C@@]4(O)C6Cc7ccc(O)c8c7[C@@]4(CCN6CC=C)[C@@H]2O8)CC[C@@]3(O)C1C5,cell viability (log2),[5],0.27
same,cell viability (log2),[6],0.119
same,cell viability (log2),[7],0.0736
same,cell viability (log2),[8],0.0511
S=C=NCc1ccccc1,cell viability (log2),[1],0.0421
same,cell viability (log2),[2],0.0817
same,cell viability (log2),[3],0.0546
same,cell viability (log2),[4],0.123
CCOP(=S)(OCC)Oc1ccc2c(C)c(Cl)c(=O)oc2c1,cell viability (log2),[1],-0.0154
same,cell viability (log2),[2],-0.0116
same,cell viability (log2),[3],0.000589
same,cell viability (log2),[4],-0.0198
COc1c2c(cc3c1OCO3)CC[N+](C)=C2,cell viability (log2),[1],0.122
same,cell viability (log2),[2],0.157
same,cell viability (log2),[3],0.0941
same,cell viability (log2),[4],0.18
COc1ccc(C(=O)OC2CCC3(C)C4CCC5[C@]6(O)C[C@H](O)[C@@]7(O)C(CN8CC(C)CCC8[C@@]7(C)O)[C@]6(O)C[C@@]53O[C@]24O)cc1OC (stereo not given in full),cell viability (log2),[1],0.0564
same,cell viability (log2),[2],0.0531
same,cell viability (log2),[3],0.0896
same,cell viability (log2),[4],0.133
S=C=Nc1cccc(C2(N3CCCCC3)CCCCC2)c1,cell viability (log2),[5],0.168
same,cell viability (log2),[6],0.105
same,cell viability (log2),[7],0.16
same,cell viability (log2),[8],0.118
NCCCP(=O)(O)O,cell viability (log2),[5],0.138
same,cell viability (log2),[6],0.0766
same,cell viability (log2),[7],0.114
same,cell viability (log2),[8],0.116
O=C1C=CC(=O)c2c(O)cccc21,cell viability (log2),"0.025 µM, library screen: screen2, EWS-FLI1 expression: high (no doxycycline)",0.123
same,cell viability (log2),"0.025 µM, library screen: screen2, EWS-FLI1 expression: low (doxycycline-induced shRNA knockdown)",0.0947
same,cell viability (log2),[1],0.185
same,cell viability (log2),[2],0.0663
same,cell viability (log2),[5],0.0843
same,cell viability (log2),[6],0.00401
same,cell viability (log2),[3],0.153
same,cell viability (log2),[4],0.0956
same,cell viability (log2),[7],0.273
same,cell viability (log2),[8],0.125
same,cell viability (log2),"25 µM, library screen: screen2, EWS-FLI1 expression: high (no doxycycline)",-0.0924 (active)
same,cell viability (log2),"25 µM, library screen: screen2, EWS-FLI1 expression: low (doxycycline-induced shRNA knockdown)",-0.0926 (active)
CCCCCCC(C)(C)c1ccc([C@H]2C[C@@H](O)CC[C@H]2CCCO)c(O)c1,cell viability (log2),[5],0.0289
same,cell viability (log2),[6],0.103
same,cell viability (log2),[7],0.129
same,cell viability (log2),[8],0.122
CCc1cccc(C)c1N(C(=O)CCl)C(C)COC (stereo not given),cell viability (log2),[1],0.0561
same,cell viability (log2),[2],0.0711
same,cell viability (log2),[3],0.0898
same,cell viability (log2),[4],0.0634
CCCC(C)(COC(N)=O)COC(=O)NC(C)C (stereo not given),cell viability (log2),[1],0.0415
same,cell viability (log2),[2],0.112
same,cell viability (log2),[5],0.196
same,cell viability (log2),[6],0.0672
same,cell viability (log2),[3],0.137
same,cell viability (log2),[4],0.151
same,cell viability (log2),[7],-0.0715 (active)
same,cell viability (log2),[8],0.121
C[N+]1=Cc2cc3c(cc2CC1)OCO3,cell viability (log2),[1],0.0752
same,cell viability (log2),[2],0.0244
same,cell viability (log2),[3],0.15
same,cell viability (log2),[4],0.0111
COc1ccc([C@H]2Oc3c(I)c(OC)cc(OC)c3C[C@@H]2O)cc1OC,cell viability (log2),[1],-0.0318
same,cell viability (log2),[2],0.027
same,cell viability (log2),[3],0.0859
same,cell viability (log2),[4],0.059
N#C/C(=C\c1ccc(O)cc1)C(=O)O,cell viability (log2),[1],0.0465
same,cell viability (log2),[2],0.0904
same,cell viability (log2),[3],0.146
same,cell viability (log2),[4],0.0788
C[C@@H](N)Cc1cnc[nH]1,cell viability (log2),[5],0.0946
same,cell viability (log2),[6],0.0207
same,cell viability (log2),[7],0.146
same,cell viability (log2),[8],0.00233
OC[C@H]1O[C@@H](n2cnc3cc(Cl)c(Cl)cc32)[C@H](O)[C@@H]1O,cell viability (log2),"0.025 µM, library screen: screen1, EWS-FLI1 expression: high (no doxycycline)",0.182
same,cell viability (log2),"0.025 µM, library screen: screen1, EWS-FLI1 expression: low (doxycycline-induced shRNA knockdown)",-0.067
same,cell viability (log2),[1],0.227
same,cell viability (log2),[2],0.0134
same,cell viability (log2),[3],-0.183 (active)
same,cell viability (log2),[4],0.128
same,cell viability (log2),"25 µM, library screen: screen1, EWS-FLI1 expression: high (no doxycycline)",-0.16 (active)
same,cell viability (log2),"25 µM, library screen: screen1, EWS-FLI1 expression: low (doxycycline-induced shRNA knockdown)",0.0669
Cc1cc([C@@H]2CCCN2C)on1,cell viability (log2),[5],0.0967
same,cell viability (log2),[6],0.135
same,cell viability (log2),[7],0.0205
same,cell viability (log2),[8],0.0708
CN1CC[C@]2(CCN3CCc4c(oc5ccccc45)[C@@H]3C2)N(C)C1=O,cell viability (log2),[5],0.195
same,cell viability (log2),[6],0.0926
same,cell viability (log2),[7],0.114
same,cell viability (log2),[8],0.114
CCCCN(CC)c1c([N+](=O)[O-])cc(C(F)(F)F)cc1[N+](=O)[O-],cell viability (log2),[1],0.116
same,cell viability (log2),[2],0.132
same,cell viability (log2),[3],0.0478
same,cell viability (log2),[4],0.194
ClC1=C(Cl)C2(Cl)C3C(Cl)C=CC3C1(Cl)C2(Cl)Cl (stereo not given),cell viability (log2),[1],0.152
same,cell viability (log2),[2],0.0412
same,cell viability (log2),[3],0.0862
same,cell viability (log2),[4],0.0598
